Assay outcomes as filed in PubChem.
This is a sample that favours compounds with a hit; in the whole collection about 6.2% have one here.
HT1080 IDH1KD tx – HT-1080 IDH1 knockdown cell toxicity (counter line) | HT-1080 IDH1 knockdown viability, ATP luminescence, 48 h | Potency, µM (top dose mostly 46.1 µM), inactives show at the highest dose activity, negative = toxicity, actives largely listed as cytotoxic | 360,000 tested, 2% active;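 further: 0% = DMSO wells and -100% = cell-free medium wells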
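Cytotoxicity counter-line: IDH1KD HT-1080, 48 h, CellTiter-Glo. Curves classed by r2, magnitude and activity.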
HT1080NT lethal – kills 2HG-producing HT-1080-NT fibrosarcoma cells; HT-1080-NT fibrosarcoma viability, CellTiter-Glo ATP luminescence, 48 h; Potency, µM (doses to about 46.1 µM), inactives show top-dose activity, negative = less viability, hits mostly cytotoxic; 360,000 tested, 1.6% active;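 further: NT is the 2HG producing partner of a matched IDH1 knockdown line; 0% = DMSO-treated cells and -100% = media-only wells without cells; nearly all actives have a fitted effect of over 55% in size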
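Toxicity toward the 2HG-producing NT line was scored as %Activity, normalised to DMSO and no-cell wells, from CellTiter-Glo luminescence after 48 hours' treatment.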
KB-V1 cytotox – KB-V1 MDR subline cytotoxicity | KB-V1 MDR cells viability, CellTiter-Glo, 72 h | Potency, µM (highest dose often 46.1 µM), hits mostly cytotoxic | 400,000 tested, 3.4% active | AID 1347076; further: on the % scale 0 is the no-effect control and ±100 the full control effect; nearly all actives have a fitted effect of over 60% in size
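Compound-treated KB-V1 multidrug-resistant cells, 72 h, 37 degrees C; viability by CellTiter-Glo. Fitted qHTS curves give the values.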
ATXN viability – reduces viability in counter-screen for ATXN expression inhibitors; Potency, µM (top dose mostly 56.7 µM), usual class: cytotoxic; S2 cells (HEK-293 line with an ATXN2-luciferase reporter) viability, CellTiter-Fluor protease fluorescence, 24 h; AID 651635; 400,000 tested, 0.49% active; further: nearly all actives have a fitted effect of over 40% in size
ATXN2 expr inh – reduces ATXN2 reporter expression in HEK-293 cells; HEK-293 ATXN2-luciferase reporter, luminescence, 24 h; Potency, µM (top dose mostly 57 µM), for the others: at the top dose activity change, negative = inhibition, most hits filed as inhibitors; 360,000 tested, 0.72% active; AID 1745845; further: on the % scale 0 is the no-effect control and ±100 the full control effect; nearly all actives have a fitted effect of over 55% in size
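qHTS (up to 57 uM final) was run with 24 h compound exposure of reporter cells at 37 °C. Each well was multiplexed: SteadyGlo luminescence measured ATXN2-luciferase expression after a fluorogenic Gly-Phe-AFC viability readout (25 uM final).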
KB-3-1 cytotox – kills parental KB-3-1 adenocarcinoma cells; Potency, µM (highest dose often 46.1 µM), most hits filed as cytotoxic; KB-3-1 viability, CellTiter-Glo ATP luminescence, 72 h; AID 1347075; 400,000 tested, 1.4% active; further: on the % scale 0 is the no-effect control and ±100 the full control effect; nearly all actives have a fitted effect of over 60% in size
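Cytotoxicity measured as CellTiter-Glo luminescence after 72 h at 37 C. Compound titrations were pinned onto drug-naive KB-3-1 parental adenocarcinoma cells grown in DMEM with 10% FBS, and normalized data fitted to concentration-response curves.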
* marks the source's active call; other numbers are inactive results; i = inactive; ? = inconclusive; · = not tested or not shown. The call rests on the fitted dose curve; in most records, active means well fitted curve in the direction sought with a large enough effect; inconclusive means small, poorly fitted or top-dose-only effect, or another doubt; inactive means no such curve, though single readings can be large; an effect the other way counts as inactive or inconclusive. Potency means the concentration at half of the fitted maximal effect.

SMILES	HT1080 IDH1KD tx	HT1080NT lethal	KB-V1 cytotox	ATXN viability	ATXN2 expr inh	KB-3-1 cytotox
COc1cc(OC)c(OC)cc1CN1CCCC(c2[nH]ncc2-c2cccc(C(F)(F)F)c2)C1 (stereo not drawn)	·	·	·	i	·	·
CCN(CC)C(=O)C1=C(C)N(Cc2ccc(C(C)(C)C)cc2)C(=O)C(CC(=O)NCc2cccs2)C1 (stereo not drawn)	-1.1%	-11.0%	?	?	-27.3%	i
CCCN1CCN(C(=O)Nc2ccc(C(=O)OCC)cc2)CC1	1.7%	6.2%	?	i	21.5%	i
Cc1cc(C)c(NC(=O)C(C)n2nnc3sc4c(c3c2=O)CCCC4)c(C)c1 (stereo not drawn)	·	·	i	i	-5.6%	i
CCOc1cc(C(=S)N2CCOCC2)ccc1OC(=O)c1ccccc1	2.7%	-1.3%	i	i	·	i
O=C(N/N=C/c1cc([N+](=O)[O-])ccc1O)c1ccncc1	-8.2%	?	?	?	·	i
NC1=NC(=O)C(Cc2cc(Cl)ccc2Cl)S1 (stereo not drawn)	-10.0%	-7.0%	i	i	23.4%	i
COC(=O)C(Nc1ccccc1Cl)(c1cc(C)c(O)c(C)c1)C(F)(F)F (stereo not drawn)	?	?	8.2µM*	i	?	?
COc1ccc(-c2nc(SCC(=O)Nc3ccc4c(c3)OCCO4)c(-c3ccc(F)cc3)[nH]2)cc1	·	·	i	?	-9.8%	i
O=C1NC(Cc2ccc(O)cc2)c2nc3cc(Cl)ccc3c(=O)n2-c2cc3ccccc3cc21 (stereo not drawn)	16.4µM*	23.1µM*	?	?	?	?
O=C(CCc1ccccc1)NC(NC(=S)Nc1cccc(Cl)c1)C(Cl)(Cl)Cl (stereo not drawn)	16.6%	10.0%	?	i	-22.3%	i
O=C(Nc1cc2c(cc1Br)OCCCO2)c1ccccc1	0.9%	-3.4%	20.6µM*	i	42.6%	i
Oc1cccnc1Sc1cccc(C(F)(F)F)c1	-12.9%	-3.0%	i	i	2.5%	i
N[C@@H](C(=O)N[C@H]1C(=O)N2C(C(=O)O)=C(Cl)CC[C@H]12)c1ccccc1	·	·	·	i	·	·
CC#CCOC(=O)c1c(C)nc2sc3c(c2c1N)CCC(O)C3 (stereo not drawn)	?	23.1µM*	11.6µM*	i	2.5%	?
O=S(=O)(c1ccc(F)cc1)N1CCN(c2nc(-c3ccccc3)nc3ccccc23)CC1	·	·	i	·	·	?
CCN(CC)c1ccc(C(=C2C=CC(=[N+](CC)CC)C=C2)c2ccccc2)cc1	1.03µM*	2.59µM*	?	0.891µM*	0.355µM*	0.0259µM*
O=C1C[C@H]2C=CCc3cccc(c32)CN1Cc1ccc(Cl)cc1	·	·	18.4µM*	·	·	i
COc1cccc(-c2sc3cc(OC)c(OC)cc3c2-c2ccc(OCCN3CCCCC3)cc2)c1	16.4µM*	?	i	39.8µM*	-20.6%	i
COc1ccc(CCNC(=O)c2cccc(NS(=O)(=O)c3ccccc3F)c2)cc1OC	-0.8%	1.3%	·	i	4.7%	·
CN(Cc1nccs1)C(=O)c1cc(COc2cccc3cnccc23)on1	9.2µM*	23.1µM*	i	?	·	i
CCCCNc1ccc(-c2nc(-c3ccccc3)no2)cc1[N+](=O)[O-]	·	·	i	?	18.4%	i
Oc1cccc(-c2nc3c4c(ncn3n2)-c2ccccc2CC42CCCC2)c1	11.2µM*	?	7.31µM*	?	?	i
Cc1cc(Cl)ccc1OC(C)C(=O)N1CCCN(C(=O)C(C)Oc2ccc(Cl)cc2C)CC1 (stereo not drawn)	20.6µM*	18.4µM*	?	?	?	13µM*
COc1ccc(S(=O)(=O)N2CCN(C(=O)c3cccnc3)CC2)cc1OC	1.8%	-0.8%	i	i	-20.1%	i
SMILES	HT1080 IDH1KD tx	HT1080NT lethal	KB-V1 cytotox	ATXN viability	ATXN2 expr inh	KB-3-1 cytotox
CCOc1cc(C)c(-c2onc(C(F)(F)F)c2-c2csc(C)n2)c(O)c1	?	?	13µM*	?	?	?
Cc1ccc(SCc2ccc(C(=O)NCc3ccncc3)cc2)cc1	-15.1%	-13.6%	18.4µM*	i	-13.6%	i
CCOC(=O)c1ccc(NC(=O)COCc2cc(-c3ccc4c(c3)OCO4)on2)cc1	·	·	i	·	·	i
COCCNC(=O)c1cc2c(c(-c3cccc(-c4cc5ccccc5o4)c3)n1)[C@H](CCO)N(S(=O)C(C)(C)C)C2 (stereo partly drawn)	?	?	18.4µM*	?	-13.1%	i
CN(C)CC/C=C1/c2cc(F)ccc2Sc2ccc(Cl)cc21	16.4µM*	23.1µM*	i	i	?	i
CCn1cc(C(=O)N2CCN(c3cccc(Cl)c3)CC2)c(=O)c2cc(S(=O)(=O)N3CCOCC3)ccc21	·	·	i	i	0.5%	i
CC(C)c1ccc(NC(=O)c2cc(-c3cc(F)ccc3OCC3CCCO3)n[nH]2)cc1 (stereo not drawn)	2.6%	-0.3%	i	i	-1.9%	i
Cn1nc(NC(=O)C(F)(F)F)c2ncc(-c3ccccc3)nc21	-3.5%	-7.6%	18.4µM*	i	·	i
O=S(=O)(c1ccc2nc(Nc3ccccc3)ccc2c1)N1CCCCC1	25.9µM*	?	i	i	-5.1%	?
Cc1ccc(C)c(NC(=O)COC(=O)CC2c3ccccc3CCN2S(=O)(=O)c2ccc(F)cc2)c1 (stereo not drawn)	-21.6%	-3.9%	20.6µM*	i	-22.9%	i
COC(=O)[C@@]1(Cc2ccc(F)cc2)[C@H]2c3cc(C(=O)N(C)C)n(Cc4ccc(C)o4)c3C[C@H]2CN1C(=O)c1ccccc1	20.6µM*	?	16.4µM*	·	?	?
CC(=O)c1c(C(C)=O)c(C)n(Cc2ccccc2)c1C	-3.6%	3.9%	20.6µM*	i	-17.6%	i
COc1cc(NC(=O)CN2CCCN(S(=O)(=O)c3ccc(F)cc3)CC2)cc(OC)c1	·	·	i	i	4.2%	i
CCOc1ccc(-c2cc3nc(C4CCN(C(=O)OC(C)(C)C)CC4)c(C(=O)Nc4cccc(Cl)c4C)cn3n2)cc1	·	·	i	i	12.2%	i
CCCC(CC)Sc1nc2c([nH]1)c(=S)n(C)c(=O)n2C (stereo not drawn)	-12.1%	4.5%	3.66µM*	i	-28.2%	?
Cc1ccc2c(=O)cc(C(=O)Nc3ccc(S(=O)(=O)N(C)Cc4ccccc4)cc3)oc2c1	·	·	i	i	11.4%	i
